According to PubChem BioAssay (NCATS):
Results filed as inconclusive are left out. Active and inactive are the calls of the source. Calls follow the shape of the dose curve; as a rule, active = well fitted curve in the direction sought with a large enough effect; inconclusive = small, poorly fitted or top-dose-only effect, or another doubt; inactive = no such curve, though single readings can be large; an effect the other way counts as inactive or inconclusive.

Columns and labels:
[1] = target: Rap guanine nucleotide exchange factor 3 (Homo sapiens) (UniProt O95398); experiment: Confirmatory qHTS for antagonist of cAMP-regulated guanine nucleotide exchange factor 3 (EPAC1) (AID 1645880); conditions: EPAC1 Rap1B-BODIPY-GDP exchange, fluorescence; activity, negative = inhibition: at 115 µM (top of the series); also: nearly all actives have a fitted effect of over 55% in size; also: potency is read from the fitted curve at half-maximal effect;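 as to activity, negative = inhibition: plate controls were DMSO only for no effect and full effect of the ATA control for full effect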
Chain of Rap guanine nucleotide exchange factor 3 (Homo sapiens) (O95398 whole entry, looked up): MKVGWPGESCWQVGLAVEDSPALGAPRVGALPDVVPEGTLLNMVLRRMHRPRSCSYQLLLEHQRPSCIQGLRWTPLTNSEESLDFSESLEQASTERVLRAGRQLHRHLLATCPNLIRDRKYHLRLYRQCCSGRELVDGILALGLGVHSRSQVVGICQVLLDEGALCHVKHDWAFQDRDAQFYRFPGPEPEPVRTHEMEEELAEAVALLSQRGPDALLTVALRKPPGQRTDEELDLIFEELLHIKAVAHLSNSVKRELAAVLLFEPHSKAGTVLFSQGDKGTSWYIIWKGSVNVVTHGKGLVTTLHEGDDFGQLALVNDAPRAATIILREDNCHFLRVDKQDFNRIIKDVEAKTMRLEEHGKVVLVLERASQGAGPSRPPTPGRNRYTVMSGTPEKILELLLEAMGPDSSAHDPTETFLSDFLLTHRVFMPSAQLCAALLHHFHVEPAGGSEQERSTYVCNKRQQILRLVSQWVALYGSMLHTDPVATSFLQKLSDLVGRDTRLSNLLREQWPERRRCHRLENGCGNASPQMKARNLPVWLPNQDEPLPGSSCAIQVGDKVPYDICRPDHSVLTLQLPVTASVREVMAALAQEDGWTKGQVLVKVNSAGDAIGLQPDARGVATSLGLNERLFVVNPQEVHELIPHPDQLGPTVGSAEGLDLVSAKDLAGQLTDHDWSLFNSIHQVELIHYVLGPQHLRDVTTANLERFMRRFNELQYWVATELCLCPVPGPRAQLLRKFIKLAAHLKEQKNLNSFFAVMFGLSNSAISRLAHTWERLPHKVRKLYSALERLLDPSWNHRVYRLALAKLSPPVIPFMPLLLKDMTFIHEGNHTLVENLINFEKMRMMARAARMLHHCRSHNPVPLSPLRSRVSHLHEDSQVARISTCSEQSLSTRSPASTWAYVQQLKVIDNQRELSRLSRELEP
In short: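 Nucleotide exchange uses 100 nM EPAC1, 250 nM RAP1B-BODIPY-GDP and 50 uM GDP, with compounds in a concentration-titration series. After 5 min at room temperature, fluorescence (480 nm ex/540 nm em) is read every 5 min for 30 min. Data are normalized to control ATA and DMSO.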

[2] = target: Rap guanine nucleotide exchange factor 3 (Homo sapiens) (UniProt O95398); experiment: Confirmatory qHTS for agonist of cAMP-regulated guanine nucleotide exchange factor 3 (EPAC1) (AID 1645881);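 also: EPAC1 catalysed release of BODIPY-GDP from Rap1B seen as fluorescence loss; 100% = effect of cAMP agonist control; nearly all actives have a fitted effect of over 75% in size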
[3] = target: Rap guanine nucleotide exchange factor 4 (Homo sapiens) (UniProt Q8WZA2); experiment: Confirmatory qHTS for agonist of cAMP-regulated guanine nucleotide exchange factor 4 (EPAC2) (AID 1645884);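 also: nucleotide exchange releases bodipy-GDP from Rap1 and this lowers its fluorescence; % is scaled to controls: 0 for no effect and ±100 for the full control effect; nearly all actives have a fitted effect of over 65% in size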
Chain of Rap guanine nucleotide exchange factor 4 (Homo sapiens) (Q8WZA2 whole entry, looked up): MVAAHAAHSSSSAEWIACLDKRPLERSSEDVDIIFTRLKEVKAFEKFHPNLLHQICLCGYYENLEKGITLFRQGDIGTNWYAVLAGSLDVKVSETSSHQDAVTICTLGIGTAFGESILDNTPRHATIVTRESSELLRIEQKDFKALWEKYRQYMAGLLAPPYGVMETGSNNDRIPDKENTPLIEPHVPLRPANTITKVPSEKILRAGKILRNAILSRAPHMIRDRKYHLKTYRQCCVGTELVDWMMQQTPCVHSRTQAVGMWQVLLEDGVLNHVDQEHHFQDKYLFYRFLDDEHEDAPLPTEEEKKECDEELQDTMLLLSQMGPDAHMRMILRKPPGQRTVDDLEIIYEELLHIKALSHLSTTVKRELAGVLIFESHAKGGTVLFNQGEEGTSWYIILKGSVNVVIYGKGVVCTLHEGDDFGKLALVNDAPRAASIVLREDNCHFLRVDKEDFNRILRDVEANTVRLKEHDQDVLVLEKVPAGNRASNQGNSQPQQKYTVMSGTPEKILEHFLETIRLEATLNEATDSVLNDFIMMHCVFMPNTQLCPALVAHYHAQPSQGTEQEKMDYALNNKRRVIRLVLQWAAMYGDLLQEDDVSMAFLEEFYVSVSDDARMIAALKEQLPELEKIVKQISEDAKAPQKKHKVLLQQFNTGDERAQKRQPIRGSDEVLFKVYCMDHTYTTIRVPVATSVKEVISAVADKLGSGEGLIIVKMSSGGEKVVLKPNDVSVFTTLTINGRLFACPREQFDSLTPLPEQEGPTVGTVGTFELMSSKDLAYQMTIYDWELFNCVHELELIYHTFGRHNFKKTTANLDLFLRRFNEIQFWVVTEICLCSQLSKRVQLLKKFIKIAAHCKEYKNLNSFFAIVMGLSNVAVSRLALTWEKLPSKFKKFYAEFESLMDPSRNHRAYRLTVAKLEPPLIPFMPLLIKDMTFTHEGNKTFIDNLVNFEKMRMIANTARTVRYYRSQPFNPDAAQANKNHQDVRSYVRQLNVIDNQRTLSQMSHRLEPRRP

[4] = target: Rap guanine nucleotide exchange factor 3 (Homo sapiens) (UniProt O95398); experiment: Counterscreen qHTS for antagonist of cAMP-regulated guanine nucleotide exchange factor 3 (EPAC1) (AID 1645888);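 also: fluorescence loss as bound BODIPY-GDP is released from Rap1B; % of control where 0% means no effect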
In short: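 Measured: fluorescence of BODIPY-GDP bound to Rap1B, which falls as exchange proceeds. Conditions include 50 uM competing GDP, 5 and 30 min reads, and a later cAMP challenge for antagonist detection.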

[5] = target: Cytochrome P450 3A4 (Homo sapiens) (UniProt P08684); experiment: qHTS Assay for Inhibitors and Substrates of Cytochrome P450 3A4 (AID 884); also: potency is read from the fitted curve at half-maximal effect; nearly all actives have a fitted effect of over 50% in size
Chain of Cytochrome P450 3A4 (Homo sapiens) (P08684 whole entry, looked up): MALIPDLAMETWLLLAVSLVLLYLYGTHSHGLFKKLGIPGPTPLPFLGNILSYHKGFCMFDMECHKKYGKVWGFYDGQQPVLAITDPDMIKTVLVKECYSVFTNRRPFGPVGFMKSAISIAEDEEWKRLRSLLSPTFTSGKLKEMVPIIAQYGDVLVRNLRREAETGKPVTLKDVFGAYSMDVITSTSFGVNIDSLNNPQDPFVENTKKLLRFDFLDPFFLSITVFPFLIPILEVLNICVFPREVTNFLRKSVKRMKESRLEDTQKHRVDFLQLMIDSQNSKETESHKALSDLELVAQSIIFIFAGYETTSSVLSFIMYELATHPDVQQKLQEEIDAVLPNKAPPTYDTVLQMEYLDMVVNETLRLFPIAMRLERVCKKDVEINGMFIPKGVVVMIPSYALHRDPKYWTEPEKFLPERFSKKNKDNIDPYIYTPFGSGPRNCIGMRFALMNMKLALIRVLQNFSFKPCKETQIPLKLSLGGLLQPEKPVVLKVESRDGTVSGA
In short: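 20 nM human CYP3A4 with 25 uM Luciferin-PPXE (at KM) in 200 mM KPO4, preincubated 10 min with compound; NADPH regeneration started a 60 min RT reaction. Luciferin detected by luminescence, normalized to 57 uM ketoconazole as full inhibition.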

[6] = target: Cytochrome P450 3A4 (Homo sapiens) (UniProt P08684); experiment: qHTS Assay for Activators of Cytochrome P450 3A4 (AID 885); also: nearly all actives have a fitted effect of over 65% in size
In short: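 Human CYP3A4 (20 nM) with Luciferin-PPXE at 25 uM (its KM) in 200 mM KPO4; 10 min compound preincubation, then NADPH regeneration and 60 min reaction at RT. Luciferin read by luminescence; normalized to 57 uM ketoconazole full inhibition.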

[7] = Confirmation and Secondary Assay for Modulators of Hemoglobin Beta Chain Splicing at IVS2 654 locus (AID 910);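 also: per-well total GFP intensity by laser scanning cytometry after 2-day treatment; % of control where 0% means no effect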
In short: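 HeLa cells stably carrying EGFP interrupted by mutant beta-globin IVS2-654 intron (CMV-driven) were treated with compound for 2 days at 37C; corrected splicing was scored as total peak GFP intensity per well (488 nm excitation, 500-520 nm emission).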

[8] = Confirmation and Secondary Assay for Modulators of Hemoglobin Beta Chain Splicing at IVS2 705 locus (AID 930);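 also: HeLa cells stably expressing the EGFP-705 splicing reporter; GFP fluorescence per well restored by corrected splicing of the IVS2-705 intron in EGFP; % of control where 0% means no effect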
In short: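 Secondary splice-site specificity test uses HeLa expressing CMV-driven EGFP interrupted by IVS2-705; cells were treated 2 days at 37C with 500 nM antisense PNA as positive control.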

[9] = target: Rap guanine nucleotide exchange factor 4 (Homo sapiens) (UniProt Q8WZA2); experiment: Confirmatory qHTS for antagonist of cAMP-regulated guanine nucleotide exchange factor 4 (EPAC2) (AID 1645885); also: % is scaled to controls: 0 for no effect and ±100 for the full control effect; nearly all actives have a fitted effect of over 25% in size

O=[N+]([O-])c1ccccc1O[C@@H]1O[C@H](CO)[C@H](O)[C@H](O)[C@H]1O
inactive: Potency [1] | Potency [2] | Potency [3] | Potency [4]

O=C(Cn1cnc2c(nnn2Cc2ccccc2)c1=O)N1CCN(c2ccccc2)CC1
inactive: Potency [1] | Potency [2] | Potency [3] | Potency [4]

COc1ccc(N2C(=O)CSC2c2cccc(F)c2)c(OC)c1 (centres undefined)
inactive: Potency [1] | Potency [2] | activation [3] 2.35% [at 17.1 µM, percent relative to cAMP agonist control] | activity change, negative = inhibition [4] -18.3% [at 30.8 µM]

Cc1oc2cc([N+](=O)[O-])c(O)c([N+](=O)[O-])c2c1C(=O)c1ccc(Br)cc1
inactive: Potency [2] | Potency [3] | Potency [4]
active: Potency [1] 75.7 µM

COc1cc2c(cc1OC)C1C(=O)c3ccc4c(c3OC1CO2)C=CC(C)(C)O4 (centres undefined)
active: Potency [5] 31.6 µM
inactive: outcome [6] | Potency [7] | Potency [8] | Potency [1] | Potency [2] | Potency [3] | Potency [9]

Cc1cc(C)nc(SCC(=O)c2ccc(F)c(C)c2)n1
inactive: Potency [1] | Potency [2] | Potency [3] | Potency [4]

Cn1c(N)c(C(=O)COC(=O)C2(c3ccc(Cl)cc3)CCCC2)c(=O)n(C)c1=O
inactive: Potency [1] | Potency [2] | Potency [3] | Potency [4]

CCCCN(C(=O)c1ccc2c(c1)OCO2)c1ccccc1
inactive: Potency [1] | Potency [2] | Potency [3] | Potency [4]

Cc1ccc(-c2nnc(Nc3ccc4c(c3)OCO4)c3ccccc23)cc1S(N)(=O)=O
active: Potency [1] 47.8 µM
inactive: Potency [2] | Potency [3] | Potency [4]

Cc1cc2oc(=O)c(CC(=O)O)c(C)c2c2occ(C(C)(C)C)c12
inactive: Potency [1] | Potency [2] | Potency [3] | Potency [4]

CN1OC[C@@H]2CN(Cc3ccc(Cl)cc3)[C@H](c3ccc(-n4ccnc4)cc3)C[C@@H]21
inactive: Potency [1] | Potency [2] | activation [3] 4.62% [at 17.1 µM, percent relative to cAMP agonist control] | activity change, negative = inhibition [4] 1.17% [at 30.8 µM]

O=C1/C(=C\c2ccc(Br)cc2)SC(=S)N1NS(=O)(=O)c1ccccc1
inactive: Potency [2] | activation [3] 10.7% [at 17.1 µM, percent relative to cAMP agonist control] | activity change, negative = inhibition [4] 6.09% [at 30.8 µM]
active: Potency [1] 11.2 µM

CCCCn1nnnc1C(c1ccccc1)N1CCN(c2ccc(F)cc2)CC1 (centres undefined)
inactive: Potency [1] | Potency [2] | Potency [3] | Potency [4]

COc1ccccc1CN(C)CC(=O)Nc1ccccc1-c1ccccc1
inactive: Potency [1] | Potency [2] | Potency [3] | Potency [4]

COc1cc(/C=C2\C(=N)N3N=C(S(C)(=O)=O)SC3=NC2=O)cc(OC)c1OCCOc1ccccc1C
inactive: Potency [2] | Potency [3] | Potency [4]
active: Potency [1] 67.5 µM

CCc1nc2c(OCc3ccc(C(F)(F)F)cc3)cccn2c1N(C)C(=O)c1ccc(OC)cc1
inactive: Potency [1] | Potency [2] | activation [3] 16% [at 17.1 µM, percent relative to cAMP agonist control] | activity change, negative = inhibition [4] -20.8% [at 30.8 µM]

Cc1ccc(CNc2cc(C)nc3nc(-c4cccc(C)c4)nn23)cc1
inactive: Potency [1] | Potency [2] | Potency [3] | Potency [4]

CCOC(=O)c1ccccc1NC(=O)COC(=O)C(Cc1c[nH]c2ccccc12)NC(C)=O (centres undefined)
inactive: Potency [1] | Potency [2] | Potency [3] | Potency [4]

Cc1cccc(C(=O)Oc2ccc(/C=N/NC(=O)c3cc(O)cc(O)c3)cc2)c1
inactive: Potency [2] | Potency [3] | Potency [4]
active: Potency [1] 16.9 µM

CCc1nc2ccccc2c(C(=O)NCc2ccccc2)c1C
inactive: Potency [1] | Potency [2] | Potency [3] | Potency [4]

CCN(CC1COc2ccccc2O1)C(=O)CN1C(=O)NC(C)(c2ccc(C)cc2)C1=O (centres undefined)
inactive: Potency [1] | Potency [2] | Potency [3] | Potency [4]

O=C(CN1C(=O)c2ccccc2C1=O)Nc1cc([N+](=O)[O-])ccc1O
inactive: Potency [1] | Potency [2] | Potency [3] | Potency [4]

COc1ccccc1Nc1nc2ccc(C)cc2cc1C#N
inactive: Potency [1] | Potency [2] | Potency [3] | Potency [4]

Cc1cc(Nc2ccccc2)c2c([N+](=O)[O-])ccc(C)c2n1
inactive: Potency [1] | Potency [2] | Potency [3] | Potency [4]

Cc1nn(-c2ccccc2)c(Cl)c1/C=N/Nc1ccc(S(=O)(=O)Nc2ccccc2C(=O)O)cc1[N+](=O)[O-]
inactive: Potency [2] | Potency [3] | Potency [4]
active: Potency [1] 42.6 µM

COC(=O)c1c(-c2ccc(OC)cc2)sc2ccc(OC)cc12
inactive: Potency [1] | Potency [2] | Potency [3] | Potency [4]

CSc1nc(C)cc(C)c1S(=O)(=O)c1ccccc1C
inactive: Potency [1] | Potency [2] | activation [3] 8.78% [at 17.1 µM, percent relative to cAMP agonist control] | activity change, negative = inhibition [4] -5.37% [at 30.8 µM]

O=C1CC2(CCCCC2)Oc2ccc(F)cc21
inactive: Potency [1] | Potency [2] | Potency [3] | Potency [4]

CC(C)C(NC(=O)c1ccccc1)C(=O)OCn1nnc2ccccc2c1=O (centres undefined)
inactive: Potency [1] | Potency [2] | Potency [3] | Potency [4]

Cc1cc(NC(=O)COC(=O)C(C)Oc2ccc(Cl)cc2Cl)no1 (centres undefined)
inactive: Potency [1] | Potency [2] | Potency [3] | Potency [4]
